Laboratory results published in the supplement of paper PMC12494721.
Counter-ions that a name gives are not always drawn.

Test system: Klebsiella aerogenes DSM 30053
Test: fold change of Cadaverine concentration vs plate DMSO controls (fold change (ratio)); higher = more amine produced, active = hit call of the paper (significant change in both replicates, either direction)
Details: incubation time: 27 h, anaerobic, 37 °C;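 for the amine columns active = adjusted P below 0.05 in both replicates with a change the same way and a mean fold change under 0.8 or over 1.25; inactive = the rest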
Outline: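 Extracts of whole anaerobic mGAM cultures were analysed for amines by LC–triple-quadrupole MS with dynamic MRM and external calibration curves, with drift corrected within batch. Four gut strains were grown at 37 °C for 27 h in 80 µL wells with compounds at 20 µM final, sweeteners at 50 µM final. Each value expresses fold change over plate DMSO controls. The average of 2 biological replicates is shown.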

Fold change of Cadaverine concentration, inactive:
CCCCCCC[N+](CC)(CC)CCCCc1ccc(Cl)cc1 [Clofilium tosylate] (20 µM) 1.03, N=C(N)NCC1COC2(CCCCC2)O1 (stereo not given) [Guanadrel sulfate] (20 µM) 1, CCCC(CCC)C(=O)O[C@H]1C[C@H]2CC[C@@H](C1)[N+]2(C)C [Anisotropine Methylbromide] (20 µM) 0.99, COc1ccc2c(c1)c(CC(=O)OCC(=O)O)c(C)n2C(=O)c1ccc(Cl)cc1 [Acemetacin] (20 µM) 1.01, CN1CCCN=C1/C=C/c1cccc(O)c1 [Oxantel pamoate] (20 µM) 1.01, COc1c(O[C@@H]2O[C@H](CO)[C@@H](O)[C@H](O)[C@H]2O)cc2c(c1OC)-c1ccc(SC)c(=O)cc1[C@@H](NC(C)=O)CC2 [Thiocolchicoside] (20 µM) 0.991, Cc1c(Nc2ncccc2C(=O)O)cccc1C(F)(F)F [Flunixin meglumine] (20 µM) 1, C#C[C@]1(OC(C)=O)CC[C@H]2[C@@H]3CCC4=CC(=NO)CC[C@@H]4[C@H]3CC[C@@]21CC (mixture of isomers) [Norgestimate] (20 µM) 0.993, CC12CC3CC(C)(C1)CC(N)(C3)C2 [Memantine hydrochloride] (20 µM) 0.992, CC(CCc1ccccc1)NCC(O)c1ccc(O)c(C(N)=O)c1 (stereo not given) [Labetalol hydrochloride] (20 µM) 1
